Measurements taken from PubChem BioAssay (NCI).
About 79,000 compounds went through this panel and 15% of them were active in at least one assay; those are over-represented in the sample as a whole. Unmarked numbers belong to inactive results. Calls of active or inactive are those of the source. Cut-off read from the data, not from the text of the source: active = growth inhibition above about 70%; inactive = the rest. Where a SMILES comes first, the peptide text is derived from it. The star is where a group is joined. Trt = c1ccc(C(c2ccccc2)(c2ccccc2)*)cc1

Columns and labels:
[1] = NCI Yeast Anticancer Drug Screen. Data for the rad50 strain (AID 155);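 note: 0% = growth of vehicle-only cultures of the same strain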; settings: S. cerevisiae rad50 strain growth inhibition; at 50.0 µM; hits give high values
Outline: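 DNA repair mutant yeast, compound exposure, growth read-out; inhibition is taken relative to vehicle.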

[2] = NCI Yeast Anticancer Drug Screen. Data for the mec2-1 strain (AID 157); settings: S. cerevisiae mec2-1 strain, at 50.0 µM, hits give high values
Outline: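 Readout is yeast growth inhibition, normalised to vehicle-treated controls, in the mec2-1 strain exposed to compound.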

[3] = NCI Yeast Anticancer Drug Screen. Data for the sgs1 mgt1 strain (AID 161);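 note: 0% = growth of cultures given vehicle only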; settings: S. cerevisiae sgs1 mgt1 strain, at 50.0 µM, hits give high values
Outline: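 Yeast cells carrying a defined DNA-repair defect were exposed to test compounds. Growth inhibition was measured relative to vehicle-treated controls.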

[4] = NCI Yeast Anticancer Drug Screen. Data for the cln2 rad14 strain (AID 165);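 note: 0% = growth equal to vehicle treated cultures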; settings: S. cerevisiae cln2 rad14 strain, at 50.0 µM, hits give high values
Outline: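 Relative to vehicle controls, growth inhibition of compound-treated cln2 rad14 yeast was recorded.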

[5] = NCI Yeast Anticancer Drug Screen. Data for the bub3 strain (AID 167); settings: S. cerevisiae bub3 mutant strain, at 50.0 µM, hits give high values
Outline: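 In this screen, a yeast mutant lacking normal mitotic checkpoint function is challenged with compound. Relative growth versus vehicle gives the inhibition value.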

[6] = NCI Yeast Anticancer Drug Screen. Data for the mlh1 rad18 strain (AID 175); settings: S. cerevisiae mlh1 rad18 strain growth inhibition; at 50.0 µM; hits give high values
Outline: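 Test agents were incubated with a yeast strain of defined genotype (DNA damage repair defect). Inhibition of growth was derived by comparison with vehicle-exposed cultures.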

| SMILES | growth inhibition [1] | growth inhibition [2] | growth inhibition [3] | growth inhibition [4] | growth inhibition [5] | growth inhibition [6] |
| --- | --- | --- | --- | --- | --- | --- |
| O=C1C(=O)c2ccccc2C(O)=C1Cc1ccccc1 | -15.2% | 13.8% | -11.9% | 7.5% | -36.8% | 1.85% |
| COC(=O)C(Nc1ccc(OC)cc1)c1ccccc1 (stereo unspecified) | -3.85% | -1.35% | -8.6% | -21.6% | 4% | -13.6% |
| COc1cc(C=Nc2ccc3c(c2)OCO3)ccc1OC(=O)c1ccccc1 | 5.3% | 7.6% | 8.35% | 8.25% | 12.9% | -5.5% |
| CN1CCCc2cccc(NC(=O)C3CCCNC3=O)c21 (stereo unspecified) | -15.3% | 1.35% | -2.3% | -32.8% | 6.55% | 9.75% |
| CCCC1(C)COC(/C=C/c2ccccc2)OC1 (stereo unspecified) | 6.85% | -9.7% | -8.3% | -1.85% | -8.2% | 8.4% |
| Cc1cccc2c1C1C(CC2=O)C(=O)c2ccccc2C1C (stereo unspecified) | 7% | -17.8% | 3.5% | 8.9% | 11.6% | 11.5% |
| S=c1nc(-c2cccnc2)[nH][nH]1 | 1.6% | 0.5% | 0.7% | 0.8% | 1.55% | 3.85% |
| Oc1ccc2ccccc2c1C(c1cccc2ccccc12)N1CCCCC1 (stereo unspecified) | 16.1% | 1.4% | 9.7% | 3.2% | 16.1% | 53.8% |
| O=C1OC(/C=C/c2ccccc2)=NC/1=C\c1ccccc1Cl | 29.8% | 15.4% | 35% | 21.6% | 17.4% | 20.4% |
| CC1=NN(C(=O)c2ccncc2)C(=O)C1N=Nc1ccc([N+](=O)[O-])cc1Cl (stereo unspecified) | 47.1% | 9.95% | 21.3% | -26.1% | -2.1% | 14.1% |
| Cc1cc(=O)n2ccnc2[nH]1 | 24.2% | 11.3% | 6.2% | 19.1% | 9.65% | 20.1% |
| CCCC(O)C(C)C(O)CC (stereo unspecified) | -9.85% | -30.4% | -22.2% | -3.45% | 1.4% | -1.45% |
| CC(C)(C)c1cc(C2OC(N)=C(O)C2=O)cc(C(C)(C)C)c1O (stereo unspecified) | 13.4% | 11.1% | 24.7% | 13.8% | 5.4% | 32.2% |
| O=C(c1nc2ccc(Cl)cc2[nH]c1=O)C(O)c1ccccc1 (stereo unspecified) | 47.5% | 6.95% | 39.4% | 42.9% | 28.9% | 41.8% |
| O=S(=O)(O)CCCCCO | -6.45% | -18.7% | -15.7% | -46.8% | -2.85% | -9.95% |
| NNc1nc2ccccc2[nH]1 | 16.6% | -0.1% | -34.9% | -14.4% | 8.9% | 8.85% |
| O=CNc1ccc(Br)cc1 | -8.3% | -0.9% | 11.4% | 0.7% | -1.15% | 9.95% |
| O=C(Nc1nc(C23CC4CC(CC(C4)C2)C3)cs1)c1cc2cc(Cl)ccc2oc1=O | -32.2% | -37.5% | -2.35% | 10.6% | -28.1% | -38% |
| CCCCC1(O)CC2CC1C(C)C2(C)C (stereo unspecified) | 0.3% | 7.75% | -3.45% | 22.1% | 16.4% | 2.5% |
| Cc1ccccc1S(=O)(=O)N1C(=O)c2ccccc2S1(=O)=O | 12.8% | -13.8% | 5.35% | 10.2% | 5.15% | -13.8% |
| CCN(CC)CCN1c2ccccc2Sc2ccc3ccccc3c21 | 37.5% | 0.8% | 2.7% | 3.4% | 38.5% | 58.5% |

| SMILES | growth inhibition [1] | growth inhibition [2] | growth inhibition [3] | growth inhibition [4] | growth inhibition [5] | growth inhibition [6] |
| --- | --- | --- | --- | --- | --- | --- |
| S=P(c1ccccc1)(c1ccccc1)C(P(c1ccccc1)c1ccccc1)P(c1ccccc1)c1ccccc1 | 47.9% | 49.9% | 46.1% | 49.7% | 33.5% | 62% |
| CC(C)=C(CSC#N)S(=O)(=O)c1ccc(C)cc1 | 0.45% | 14.2% | 7.1% | -5.1% | 36.9% | 14.7% |
| CC(=O)C(CN1CCOCC1)C(C)(C)O (stereo unspecified) | 2.9% | 31.8% | 15.6% | -6.35% | 2.8% | 12.4% |
| C1CCN(c2nsc(N3CCCCC3)n2)CC1 | -13.7% | -5.15% | 2.95% | -52.1% | -14.6% | 18.2% |
| O=C1O[C@H]2C3C4CCC(C4[C@@H]2I)[C@H]13 (stereo partly specified) | -13.7% | -13.8% | -9.1% | 19.9% | 14.1% | 16.6% |
| CN(C)CCN(C)CCN(C)CCN(C)C | -10.4% | -25.8% | 11.8% | -6.75% | 5.9% | -6.7% |
| CN1C(=O)N/C(=C\c2ccc(S(=O)(=O)N/N=C\C(O)C(O)C(O)CO)cc2)C1=O (stereo unspecified) | -25.4% | -15% | -22.9% | 4.15% | -39.1% | -35% |
| COC(=O)C(NC(=O)C(N)CSC(c1ccccc1)(c1ccccc1)c1ccccc1)C(C)C (stereo unspecified) (H-Cys(Trt)-Val-OMe; configuration not given here) | 97.3% (active) | 98.6% (active) | 98.7% (active) | 95.2% (active) | 97.6% (active) | 98.5% (active) |
| N#CC1C=CN(Cc2ccccc2)C=C1C(=O)c1ccccc1 (stereo unspecified) | -1.5% | -3.9% | -5.85% | 2.55% | 7.6% | 5.2% |
| CC(C)c1ccc(OC(=O)N(c2ccccc2)c2ccccc2)cc1 | 12.4% | 15% | -5.35% | 3.5% | -1.6% | -2.8% |
| OCC1CC1c1ccccc1 (stereo unspecified) | -4.75% | -0.65% | -6.4% | 10.5% | 10.7% | 5.55% |
| CC(=O)OCCn1c(Cc2ccc(Cl)cc2)nn(C(C)=O)c1=O | 14.4% | 5.95% | 20.1% | 6.7% | -15.2% | 15.3% |
| Cc1ccc(NC2C=C(c3ccccc3)Oc3ccccc32)c(C)c1 (stereo unspecified) | 20.1% | -3.7% | 20.9% | -3.25% | 14.1% | 8.45% |
| CCC(OC(C)=O)c1ccccc1 (stereo unspecified) | 12.8% | 17.2% | 11.5% | 6.45% | 27.4% | 1.5% |
| C=C(C)C(=O)Oc1ccccc1-c1ccccc1 | 2.55% | -10.2% | -5.5% | 15.6% | 2.65% | -26.5% |
| COC(=S)SSC(=S)NCCN(CCNC(=S)SSC(=S)OC)C(=S)SSC(=S)OC | 2.05% | 6.2% | -2.65% | -2.7% | 7.8% | 26.6% |
| CC12CCC(=O)C=C1CCC1C2C(=O)CC2(C)C1CCC2(O)C(=O)Cn1c(=O)[nH]cc(F)c1=O (stereo unspecified) | 5.95% | -5.8% | 3.55% | 5.65% | -0.85% | 2.3% |
| Cc1nc(N)nc(C)c1N=Nc1ccc(Br)cc1Br | 41.2% | 4.5% | 20.5% | 5.05% | 0.6% | 15% |
| CC(=O)OC(c1ccccc1)C1(c2ccccc2)OCCO1 (stereo unspecified) | -9.2% | 7.5% | 5.75% | -33% | 1.4% | 17.1% |
| CCOc1ccc(Nc2nc(C)c(C(=O)CC(=O)C(=O)Nc3ccc(C(C)C)cc3C(C)C)s2)cc1 | -31.2% | 10.1% | 5.45% | -14.8% | -20% | -38.4% |
